Consider nine compounds from PubChem BioAssay (NCI).

Molecules are shown by their SMILES. About 83,000 compounds went through this panel and 20% of them were active in at least one assay; those are over-represented in the sample as a whole.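 Each cell line was grown in a 96-well plate and treated with one concentration of compound for 48 hours. Values below 10 were considered active.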 A number with no mark means an inactive call. The source made the active and inactive calls.

Test in all cases: NCI-60 one-dose screen, 48 h (100 = growth as untreated, 0 = no growth, -100 = all killed)
Assay [1] concerns SR leukemia. The conditions noted are these: 10 µM.
Assay [2] relates to RPMI-8226 leukemia. The conditions noted are these: 10 µM.
Assay [3] concerns OVCAR-8 ovarian. The following applies: 10 µM.
Assay [4] relates to OVCAR-5 ovarian. The conditions noted are these: 10 µM.
In assay [5] the test system is OVCAR-4 ovarian. The conditions noted are these: 10 µM.
The test system of assay [6] is SK-OV-3 ovarian. The conditions noted are these: 10 µM.
The test system of assay [7] is IGROV1 ovarian. The following applies: 10 µM.
The subject of assay [8] is OVCAR-3 ovarian. The following applies: 10 µM.
Assay [9] deals with HS 578T breast. The conditions noted are these: 10 µM.
Assay [10] concerns NCI/ADR-RES ovarian. The following applies: 10 µM.
Assay [11] has as its system T-47D breast. The conditions noted are these: 10 µM.
In assay [12] the test system is BT-549 breast. The following applies: 10 µM.
In assay [13] the test system is MDA-MB-435 melanoma. The following applies: 10 µM.
Assay [14] concerns SW-620 colon. The following applies: 10 µM.
Assay [15] has as its system MCF7 breast. The conditions noted are these: 10 µM unless noted.
For assay [16], the system named is HCT-116 colon. The conditions noted are these: 10 µM.
In assay [17] the test system is HCC-2998 colon. The following applies: 10 µM.
For assay [18], the system named is KM12 colon. The conditions noted are these: 10 µM.

`Cc1cc(C(C)(C)C)cc(C)c1Br`: the growth was 84.9% in assay [1]; 95.1% in [2]; 111% in assay [3]; 105% in [4]; 115% in assay [5]; 108% in assay [6]. Besides, the growth in [7] was 112%; in assay [8], 120%; in assay [9], 99.6%; in assay [10] it was 111%; in [11], 115%; in [12], 104%. For the same compound, the growth was 110% in assay [13]; 104% in assay [14]; 103% in [15]; 97.6% in assay [16]; 99.4% in assay [17]; 105% in assay [18].

As to `O=C(O)C(O)c1ccccc1` (configuration not stated), the growth in [1] was 94.7%; in [2] it was 113%; in [3], 105%; in assay [4], 103%; in assay [5] it was 98.6%; in assay [6] it was 109%. Moreover, the growth in assay [7] was 107%; in [8], 112%; in assay [9], 110%; in assay [10] it was 105%; in assay [11], 95.1%; in [12], 97.1%. In addition, the growth was 108% in [13]; 107% in assay [14]; 99.1% in [15]; 96.7% in assay [16]; 103% in assay [17]; 99.3% in assay [18].

In the case of `CC(=O)N(C)c1ccc([N+](=O)[O-])cc1`, the growth was 105% in assay [1]; 120% in assay [2]; 99.6% in assay [3]; 91.8% in assay [4]; 119% in [5]; 106% in assay [6]. In addition, the growth in assay [7] was 117%; in [8], 118%; in assay [9], 120%; in assay [10], 106%; in assay [11], 94.7%; in [12] it was 97.4%. Besides, the growth is 113% in [13]; 107% in [14]; 95.6% in assay [15]; 102% in assay [16]; 94.8% in assay [17]; 114% in assay [18].

Regarding `C/C(=C\c1ccc([N+](=O)[O-])cc1)C(=O)O`, the growth in assay [1] is 96.3%; in assay [2], 95.8%; in assay [3], 99.2%; in assay [4], 104%; in [5], 99.2%; in assay [6], 104%. Moreover, the growth in assay [7] was 110%; in [8], 110%; in assay [9], 101%; in [10], 109%; in [11], 98.8%; in [12], 94.2%. In addition, the growth in [13] was 102%; in assay [14], 102%; in [15], 95.7%; in assay [16], 97.3%; in [17], 101%.

For the compound `Cn1cnc2nc(Cl)nc(Cl)c21`, the growth in [1] is 27.9%; in assay [2], 23.4%; in [3], 24.3%; in assay [4], 59.8%; in [5], 42.4%; in [6], 61.2%. For the same compound, the growth in assay [7] was 30.3%; in [8], -27.8% (active); in assay [9] it was 72.4%; in assay [10] it was 27.1%; in assay [11] it was 56.7%; in assay [12] it was -28.5% (active). Further, the growth in assay [13] is -20.5% (active); in [14], 22.2%; in [15], 16.7%; in assay [16] it was 3.41% (active).

As to `O=C(O)CSCSCC(=O)O`, the growth in [1] was 97.1%; in [2], 97.3%; in [3], 101%; in [4], 101%; in [5] it was 99.6%; in assay [6] it was 93.6%. The growth in assay [7] was 107%; in assay [8], 104%; in [9] it was 114%; in assay [10] it was 109%; in assay [11], 95.4%; in assay [12], 101%. In addition, the growth was 99.6% in [13]; 105% in assay [14]; 99.6% in assay [15]; 106% in assay [16]; 109% in assay [17]; 109% in assay [18].

For `OCC1OC(OC2C(O)C(CO)OC2(CO)OC2OC(CO)C(O)C(O)C2O)C(O)C(O)C1O` (configuration not stated), the growth in assay [1] is 106%; in assay [2], 97.9%; in [3], 113%; in assay [4], 107%; in assay [5], 100%; in assay [6] it was 108%. Also, the growth was 123% in assay [7]; 121% in [8]; 110% in [9]; 107% in assay [10]; 110% in assay [11]; 105% in [12]. Also, the growth in [13] was 111%; in [14] it was 111%; in assay [15] it was 95%; in [16], 97.8%.

For `COC(=O)Nc1cccc(Cl)c1OC`, the growth in [1] was 101%; in assay [2], 99.3%; in assay [3], 106%; in assay [4], 92.6%; in assay [5], 111%; in [6] it was 116%. Besides, the growth in assay [7] was 110%; in [8] it was 111%; in [9] it was 95.4%; in assay [10] it was 110%; in [11] it was 104%; in assay [12], 111%. Also, the growth in assay [13] is 101%; in assay [14], 71.7%; in assay [15], 104%; in [16], 107%; in [17], 104%; in [18], 111%.

On to `O=C(O)CCCc1ccccc1`, for which the growth in assay [1] is 96.9%; in assay [2], 110%; in assay [3] it was 96.7%; in assay [4], 104%; in assay [5], 117%; in assay [6], 110%. Moreover, the growth was 121% in assay [7]; 121% in assay [8]; 118% in assay [9]; 103% in assay [10]; 101% in assay [11]; 105% in assay [12]. Besides, the growth in assay [13] is 98.9%; in [14], 111%; in assay [15] it was 104%; in assay [16], 104%; in [17], 107%; in assay [18], 114%.
